The values below come from PubChem BioAssay (NCI).

Where “and” joins values, the source holds several entries; their conditions need not be identical. Equal entries are not always repeated. Compounds without any hit were thinned out: in the full panel of roughly 83,000, 20% have a hit.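 Values shown are percent growth following 48 h exposure of cells in 96-well plates to a single concentration of compound; below 10 was considered active.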 Calls of active or inactive are those of the source.

This experiment has as its system MCF7 breast. Kind of experiment: NCI-60 one-dose screen, 48 h (100 = growth as untreated, 0 = no growth, -100 = all killed). The note with it: 10 µM unless noted. The method, then: Growth inhibition of the MCF7 human tumor cell line is measured as a screen for anti-cancer activity. Cells are grown in 96 well plates and exposed to the test compound for 48 hours. Compounds are tested at a single concentration, which is 10^-5 M for most compounds. The reported endpoint is percent growth (GI% or GIPRCNT), where numbers from 0 - 100% represent growth inhibition, and numbers from -100% - 0 represent cell death. For example, a value of 40 represents 60% growth inhibition. A value of 0 means no net growth occurred over the course of the experiment. A value of -40 indicates 40% of cells at the beginning of the experiment died by the end of the experiment. A value of -100 means all cells are dead at the end of the experiment.
NCI-60 Human Tumor Cell Lines Screen was performed using the standard one-dose NCI protocol, which is described in more detail at https://dtp.cancer.gov/discovery_development/nci-60/default.htm.
Compounds with GIPRCNT values below 10 were considered active. Activity score was based on GIPRCNT using the following formula: […]
Score is 0 for GIPRCNT values of 100 or above, 50 for GIPRCNT values of 0, and 100 for GIPRCNT values of -100.
In the case of `O=C(O)c1cnccc1-c1cc(=O)[nH]n1-c1ccccc1`, the growth is 29.1% [100 µM] (inactive) and 3.22% [100 µM] (active).
As for `CC(=O)Nc1ccccc1-c1n[nH]c(=O)[nH]c1=O`, the growth was 101% (inactive).
For `CCN1C(=O)C2(Nc3ccccc3S2)c2cc(C)ccc21` (stereo not given), the growth was 101% (inactive).
As for `CC(=O)OC[C@H](O)[C@@]1(O)CC[C@H]2[C@@H]3CCC4=CC(=O)CC[C@]4(C)[C@H]3[C@@H](O)C[C@@]21C`, the growth is 112% (inactive).
For the compound `Cc1cc(C)c(S(=O)O)c(C)c1`, the growth was 109% (inactive).
To `CC(C)(C)c1cc(C2COC(=O)COCC(=O)OCCOCCOCCO2)cc(C(C)(C)C)c1O` (stereo not given) belongs 64.9% [100 µM] (inactive) and 75.7% [100 µM] (inactive); to `COc1ccc(CC2c3cc(OC)c(OC)c(OC)c3CC[N+]2(C)C)cc1Oc1ccc(CC2c3cc4c(c(OC)c3CCN2C)OCO4)cc1` (stereo not given), 69.2% [100 µM] (inactive) and 5.51% [100 µM] (active).
As for `O=c1[nH]c(=O)n(C2CC(O)C(CO)O2)cc1Br` (stereo not given), the figure is 29% [100 µM] (inactive) and -14.9% [100 µM] (active); as for `ClC(Cl)(Cl)C1CCOC1n1nnc2ccccc21` (stereo not given), 68.3% [100 µM] (inactive) and 0.0175% [100 µM] (active); as for `CCOC(=O)CCC(NC(=O)c1ccc(OCc2nc3cc(C(F)(F)F)ccc3nc2-c2ccccc2)cc1)C(=O)OCC` (stereo not given), 32% [100 µM] (inactive) and -53% [100 µM] (active).
In the case of `c1ccc2c(c1)oc1cc3c(cc12)nnc1cccn13`, the growth was 82.3% (inactive).
As for `COc1cc(-c2ccc3cc(OC)c(OC)c(OC)c3c2)cc(OC)c1OC`, the growth is 49.4% (inactive).
Regarding `Cc1ccc(NS(=O)(=O)c2ccc(-c3cnc(C4CC4)o3)cc2)cc1`, the growth is 15.6% (inactive).
Take `O=C1NC(=O)C(CSc2ccccc2)(c2ccccc2)N1` (stereo not given): the growth was 101% (inactive).
Consider `COc1cc([N+](=O)[O-])c(OC)c2c(Nc3ccc(S(=O)(=O)O)c4cc(S(=O)(=O)O)cc(S(=O)(=O)O)c34)cc(C)nc12`, for which the growth is -88.5% [100 µM] (active) and -100% [100 µM] (active).
Regarding `Cc1ccccc1-c1cc(-c2ccc(Br)s2)[nH]c(=O)c1C#N`, the growth was 92.3% (inactive).
As for `C[C@H]1C(=O)C23CCC1C[C@@]21O[C@@H]2C(C)(C)C=CC(=O)C23COC1=O`, the figure is 99.5% (inactive).
As for `C[C@@H](Oc1cc(-c2cnn(C3CC4(CCCNC4)C3)c2)cnc1N)c1c(Cl)ccc(F)c1Cl` (stereo not given in full), the figure is -14.5% (active); as for `C=CC(=O)N1CC2(CC(n3nc(-c4ccc(Oc5ccccc5)cc4)c4c(N)ncnc43)C2)C1`, 26.5% (inactive); as for `O=C1CCC(N2C(=O)c3cccc(NCCOCCOCCNC(=O)c4cc5c(o4)C(=O)c4ccccc4C5=O)c3C2=O)C(=O)N1` (stereo not given), -61.3% (active).
Take `O=C1c2cc(S(=O)(=O)O)ccc2C(=O)c2c1cccc2[N+](=O)[O-]`: the growth was 101% (inactive).
To `COc1ccccc1CNCCCCCCCCCCCCN1C(=O)c2ccc3c4c(ccc(c24)C1=O)C(=O)N(CCCCCCCCCCCCNCc1ccccc1OC)C3=O` belongs 26.7% (inactive).
On to `Cc1ccc(-c2c3c(N)c4c(nc3nc3c2c(C)nn3-c2ccccc2)CCCC4)cc1`, for which the growth is 94.2% (inactive).
On to `COc1cc(/C=N/NC(=O)c2cnn3c2NC(c2ccccc2)C3)ccc1OC1CCCC1` (stereo not given), for which the growth was 16.8% (inactive).
On to `C[C@@H](Oc1cc(-c2cnn(C3CC4(CCNCC4)C3)c2)cnc1N)c1c(F)ccc(Cl)c1Cl`, for which the growth is -34.6% (active).
On to `CCC1CC(C)C(O)/C=C/C=C/CC(C)OC(=O)CC(O)C(OC)C1OC1OC(C)CC(O)(C(C)=O)C1O` (stereo not given), for which the growth was 32% [100 µM] (inactive) and 5.08% [100 µM] (active).
As for `CC1(C)CC2(C)OC(=N)C1(C#N)C2(C#N)C#N` (stereo not given), the figure is -56.8% [100 µM] (active) and -71.8% [100 µM] (active); as for `Cc1ccc2nc(NC(=O)CSC(=S)N3CCN(C)CC3)sc2c1`, 93% (inactive); as for `Cc1nc2cc(Nc3nc(Nc4ccc(F)cc4)nc(-c4cccs4)n3)ccc2n1Cc1ccccc1`, 32.9% (inactive).
On to `c1ccc2cc(Cn3c(-c4ccc5ccccc5c4)[n+](Cc4ccc5ccccc5c4)c4ccccc43)ccc2c1`, for which the growth is -70.1% (active).
For the compound `O=S(=O)(OCCO)c1ccccc1`, the growth is 94.9% (inactive).
Consider `COc1cc(-c2nc(Nc3nc4ccccc4[nH]3)nc(N)c2C#N)cc(OC)c1OC`, for which the growth is 30.9% (inactive).
For the compound `O=c1oc2ccccc2cc1-c1csc(N/N=C/c2cc3ccccc3nc2Cl)n1`, the growth is 90.7% (inactive).
As to `COc1ccc2c(c1)c(=O)oc1c(C)c(OCC(C)=O)ccc12`, the growth was 101% (inactive).
For the compound `Cc1ccccc1-n1nnc(C(=O)Nc2nc(-c3ccccc3)c(-c3ccccc3)s2)c1C`, the growth was 72.2% [50 µM] (inactive).
Take `CN(C)C(=S)SCN1C(=O)c2ccc([N+](=O)[O-])cc2S1(=O)=O`: the growth is 97.4% (inactive).
Consider `CCCCCCCC/C=C\CCCCCCCCOc1cccc(CC(=O)NCC[N+]2(C)CCCCC2)c1`, for which the growth was 75.7% (inactive).
Consider `OC[C@@H](O)[C@@H](O)CO`, for which the growth was 99.9% (inactive).
For `C=C1CC(O)C2C(=C)C(=O)OC2C2C(C)C(=O)CC12` (stereo not given), the growth is -76.9% [100 µM] (active) and -61.7% [100 µM] (active).
For the compound `COC(=O)c1cc(-c2ccc(C)cc2)n(C(=O)CSc2nc3sc(C(N)=O)c(C)c3c(=O)n2Cc2ccccc2)n1`, the growth is 90.2% (inactive).
